# Measurements published in the supplement of paper PMC6555819.
# Test system: LXRb:RXRa (NR concentration 270 nM, RXRa partner concentration 90 nM)
# Assay: PBM binding z-score (relative to random genomic background probes); higher = stronger binding; sequences stand for … in GC…GCGATTGACAGCGTAGAATGAAGG
# Summary of the method: (§1)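 For binding z-scores, the reference was random background probes on custom Agilent 4×180K protein-binding microarrays. These arrays were incubated 1 h with ligand-free nuclear receptor dimers in PBS pH 7.4, 2% milk, 0.02% Triton X-100, 1 mM DTT, 0.2 mg/mL BSA and 0.4 mg/ml salmon testes DNA. Fluorescence was scanned after antibody detection of each partner (one per run) and regression-normalized.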
row,Sequence,PBM binding z-score
1,GCTGACGGGTCAAAGGTTATAGCATGAATAGAAT,5.53
2,ATCGAAAGGTTGACGAGGTGAGTATACACCGTTT,0.764
3,CCTAATGGGCCATTCAGAGGTCATTGATCATATG,4.05
4,CAAACTAGCTCAAGGTCAAAGTCGGTTTGTGCCA,4.13
5,TAGCCTAGATCAGATCGGGCCAGTATACGCTATA,-1.18
6,CCTAGCAGGTCAGGGTCACTCAAGCATTTCGCTT,3.41
7,TAGCCTAGGTCATGCGAGCCAGTATAGTGTCGGC,1.8
8,CCTACTGGGCCCAAAAGGTCATTGATGCCGATAA,4.62
9,TCTAGTTGGTCAAAGGTCACACATTCGAAATGCG,5.35
10,AGAATGAGGTTAAGAACAGGGAAACAGAATACAT,1.87
11,GATACAGGGTCAAGGCAAGAGTACGCGTATTGAT,3.95
12,CCTTACGGGTCAAGCTTATAGCACGGGTGGTACG,3.04
13,CTACCAAGGTGAACAAGGTCCTTGATTACTATTC,0.744
14,TCTCGGAGGACACGAAAGGTCAGAGCTCGACATC,2.84
15,TCTATTAGTTGATTACGGCAACCGAAACAGCGGA,0.546
16,ATCGAAAGGTCGGAGGTGAGTATACCCACCCGAA,1.67
17,TGAATGAGGTTAAAGTTCAGGGAACGTGGCGTCG,3.68
18,CCTTACGGGTCACTCCAGTTTATAGCATCGGAGT,3.77
19,ACTAGTAGTTGACTTAGGGCAACCGATACGACGC,-0.351
20,ACAGACAGGGGAGTGAAGGTAACTCAGCTGGACG,0.312

row,Sequence,PBM binding z-score
1,TAGCCTATGTCATGCGGGCCAGTATAGTGTCGGC,-0.937
2,CCTACTGGGCCAAAGGTCATTGTTTCCAATGCTC,4.72
3,CCGACTGGGGCAAGGTTACCTTAACGCACAGCCA,0.495
4,CATACAGGGTCAGATAGGCCAGAGTAGGGACGGC,2.31
5,CCAGACAGGTGAGAAGGGAACTCAGCCTCGATTA,-0.208
6,CTCGAAAGGTCGTGCTCAGTTGAGTATACCAAAC,3.5
7,GGAACGAGGGCATTCGAGTTGATAGAATGGCGAT,0.195
8,ATCGAAAGGTCGACGAGGTGTGTATACACCGTTT,2.62
9,TCTAGTAGGTTACCAATGGGGCATTCAGCTTTCT,1.37
10,GCTAGCAGGGCATTTGGGTCACTCAATGACGGGC,0.541
11,ACAGACAAGTGAGTGAAGGTAACTCAGCTGGACG,-0.57
12,TCGTATAGGTAAAAGGTGAAAGTCGGTGTGGTAA,2.23
13,GCTCGGAGGACAAGGTCAGAGCTTTGTCCGTAGA,1.29
14,CCGAGTAGGTTATGGCGCATTCAGGCAACGGTGA,0.076
15,CCTACTGGGCCATTCAGACGTCATTGATCATATG,-0.449
16,AGAATGAGGTTACCAAAAATCAGGGAAACGCTTG,1.54
17,CCTCGGAGGACAGAAGTTCAGAGCTGTCCGCTTT,-0.479
18,GCTTGTAGATCAAGGTTAAGATAGACTAAGCTAA,0.529
19,CAAACTAGGTCAAGAGGTCAAAGTACGCTTCCCG,5.71
20,ATCGAAATGTCGACGAGGTGAGTATACACCGTTT,-0.0135

# Test system: LXRb homodimer (NR concentration 270 nM)
# Assay: as above
# Summary of the method: as §1
row,Sequence,PBM binding z-score
1,GCTGACGGGTCAAAGGTTATAGCATGAATAGAAT,-0.231
2,ATCGAAAGGTTGACGAGGTGAGTATACACCGTTT,-0.00698
3,CCTAATGGGCCATTCAGAGGTCATTGATCATATG,1.04
4,CAAACTAGCTCAAGGTCAAAGTCGGTTTGTGCCA,1.45
5,TAGCCTAGATCAGATCGGGCCAGTATACGCTATA,-1.2
6,CCTAGCAGGTCAGGGTCACTCAAGCATTTCGCTT,-0.723
7,TAGCCTAGGTCATGCGAGCCAGTATAGTGTCGGC,0.134
8,CCTACTGGGCCCAAAAGGTCATTGATGCCGATAA,0.521
9,TCTAGTTGGTCAAAGGTCACACATTCGAAATGCG,1.75
10,AGAATGAGGTTAAGAACAGGGAAACAGAATACAT,0.264
11,GATACAGGGTCAAGGCAAGAGTACGCGTATTGAT,0.189
12,CCTTACGGGTCAAGCTTATAGCACGGGTGGTACG,0.0884
13,CTACCAAGGTGAACAAGGTCCTTGATTACTATTC,-0.587
14,TCTCGGAGGACACGAAAGGTCAGAGCTCGACATC,-0.0794
15,TCTATTAGTTGATTACGGCAACCGAAACAGCGGA,0.998
16,ATCGAAAGGTCGGAGGTGAGTATACCCACCCGAA,0.308
17,TGAATGAGGTTAAAGTTCAGGGAACGTGGCGTCG,0.344
18,CCTTACGGGTCACTCCAGTTTATAGCATCGGAGT,-0.0101
19,ACTAGTAGTTGACTTAGGGCAACCGATACGACGC,-0.259
20,ACAGACAGGGGAGTGAAGGTAACTCAGCTGGACG,0.211

row,Sequence,PBM binding z-score
1,TAGCCTATGTCATGCGGGCCAGTATAGTGTCGGC,-0.855
2,CCTACTGGGCCAAAGGTCATTGTTTCCAATGCTC,1.37
3,CCGACTGGGGCAAGGTTACCTTAACGCACAGCCA,-1.66
4,CATACAGGGTCAGATAGGCCAGAGTAGGGACGGC,0.65
5,CCAGACAGGTGAGAAGGGAACTCAGCCTCGATTA,-0.526
6,CTCGAAAGGTCGTGCTCAGTTGAGTATACCAAAC,0.338
7,GGAACGAGGGCATTCGAGTTGATAGAATGGCGAT,-0.719
8,ATCGAAAGGTCGACGAGGTGTGTATACACCGTTT,0.354
9,TCTAGTAGGTTACCAATGGGGCATTCAGCTTTCT,0.0938
10,GCTAGCAGGGCATTTGGGTCACTCAATGACGGGC,-0.663
11,ACAGACAAGTGAGTGAAGGTAACTCAGCTGGACG,-0.342
12,TCGTATAGGTAAAAGGTGAAAGTCGGTGTGGTAA,0.0721
13,GCTCGGAGGACAAGGTCAGAGCTTTGTCCGTAGA,-0.667
14,CCGAGTAGGTTATGGCGCATTCAGGCAACGGTGA,-0.283
15,CCTACTGGGCCATTCAGACGTCATTGATCATATG,-0.437
16,AGAATGAGGTTACCAAAAATCAGGGAAACGCTTG,-0.426
17,CCTCGGAGGACAGAAGTTCAGAGCTGTCCGCTTT,-0.948
18,GCTTGTAGATCAAGGTTAAGATAGACTAAGCTAA,-0.803
19,CAAACTAGGTCAAGAGGTCAAAGTACGCTTCCCG,2.26
20,ATCGAAATGTCGACGAGGTGAGTATACACCGTTT,-0.0075
